Test [1] addresses T1, Serine/threonine-protein kinase TBK1 (Homo sapiens) (UniProt Q9UHD2).
T1 sequence (whole entry): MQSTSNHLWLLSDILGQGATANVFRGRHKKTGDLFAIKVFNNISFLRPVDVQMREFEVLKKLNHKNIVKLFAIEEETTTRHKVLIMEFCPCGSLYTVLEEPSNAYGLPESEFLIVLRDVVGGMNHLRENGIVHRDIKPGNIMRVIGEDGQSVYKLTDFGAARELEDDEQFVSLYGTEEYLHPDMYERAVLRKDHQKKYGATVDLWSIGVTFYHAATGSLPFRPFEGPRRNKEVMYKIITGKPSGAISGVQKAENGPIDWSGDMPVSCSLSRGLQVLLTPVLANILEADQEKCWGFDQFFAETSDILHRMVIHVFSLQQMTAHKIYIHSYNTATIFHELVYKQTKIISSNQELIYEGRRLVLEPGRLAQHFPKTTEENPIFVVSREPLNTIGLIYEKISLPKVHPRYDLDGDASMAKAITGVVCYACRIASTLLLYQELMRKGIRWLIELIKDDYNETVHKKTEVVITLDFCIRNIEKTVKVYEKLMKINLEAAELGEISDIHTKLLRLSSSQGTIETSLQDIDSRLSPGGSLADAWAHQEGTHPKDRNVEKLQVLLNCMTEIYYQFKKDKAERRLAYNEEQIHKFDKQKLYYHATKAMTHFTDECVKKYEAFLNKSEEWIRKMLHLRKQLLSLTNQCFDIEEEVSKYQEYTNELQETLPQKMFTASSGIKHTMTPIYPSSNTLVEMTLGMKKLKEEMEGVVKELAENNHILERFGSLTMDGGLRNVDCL
As to conditions: at 10 µM.

Test [2] deals with T2, TGF-beta receptor type-1 (Homo sapiens) (UniProt P36897).
T2 sequence (whole entry): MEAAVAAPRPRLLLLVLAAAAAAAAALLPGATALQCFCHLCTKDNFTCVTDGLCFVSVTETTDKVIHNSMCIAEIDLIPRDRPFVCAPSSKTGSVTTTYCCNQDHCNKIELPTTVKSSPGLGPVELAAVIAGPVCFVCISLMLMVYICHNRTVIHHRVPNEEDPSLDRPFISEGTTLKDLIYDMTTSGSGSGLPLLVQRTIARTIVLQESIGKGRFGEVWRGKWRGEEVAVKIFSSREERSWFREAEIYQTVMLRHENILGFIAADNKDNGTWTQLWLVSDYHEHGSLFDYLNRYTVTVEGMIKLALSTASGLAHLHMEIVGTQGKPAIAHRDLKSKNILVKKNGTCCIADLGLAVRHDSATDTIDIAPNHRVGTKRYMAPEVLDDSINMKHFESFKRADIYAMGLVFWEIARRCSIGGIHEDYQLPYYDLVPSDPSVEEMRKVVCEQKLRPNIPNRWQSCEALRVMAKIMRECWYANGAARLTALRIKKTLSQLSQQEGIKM
As to conditions: at 1 µM.

The target in test [3] is T2, TGF-beta receptor type-1 (Homo sapiens). As to conditions: at 10 µM.
Test [4] deals with Insulin-like growth factor 1 receptor (Homo sapiens) (UniProt P08069). The following applies: at 1 µM.
Test [5] has the same target. The following applies: at 10 µM.
In test [6] the target is T3, Inhibitor of nuclear factor kappa-B kinase subunit alpha (Homo sapiens) (UniProt O15111).
T3 sequence (whole entry): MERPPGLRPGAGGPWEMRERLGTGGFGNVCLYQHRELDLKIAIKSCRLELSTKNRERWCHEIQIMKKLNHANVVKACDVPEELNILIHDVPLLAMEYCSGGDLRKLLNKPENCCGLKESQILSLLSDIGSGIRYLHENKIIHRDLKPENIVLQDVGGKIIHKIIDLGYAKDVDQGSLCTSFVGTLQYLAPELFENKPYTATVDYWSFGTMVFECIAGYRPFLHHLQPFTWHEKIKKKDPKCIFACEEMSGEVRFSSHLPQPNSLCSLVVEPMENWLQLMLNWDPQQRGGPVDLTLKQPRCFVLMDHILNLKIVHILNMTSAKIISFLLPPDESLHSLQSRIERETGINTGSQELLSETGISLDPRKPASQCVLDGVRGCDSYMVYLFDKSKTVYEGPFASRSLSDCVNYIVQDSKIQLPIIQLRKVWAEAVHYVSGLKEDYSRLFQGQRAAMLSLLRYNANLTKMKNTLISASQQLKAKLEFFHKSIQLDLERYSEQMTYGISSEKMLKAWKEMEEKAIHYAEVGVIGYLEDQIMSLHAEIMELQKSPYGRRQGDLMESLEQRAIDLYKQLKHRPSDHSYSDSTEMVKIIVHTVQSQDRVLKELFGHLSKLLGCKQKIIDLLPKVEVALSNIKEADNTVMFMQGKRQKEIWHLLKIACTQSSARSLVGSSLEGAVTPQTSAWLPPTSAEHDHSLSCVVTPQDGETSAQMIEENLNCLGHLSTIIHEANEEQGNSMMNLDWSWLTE
The following applies: at 1 µM.

Test [7] concerns the target T3, Inhibitor of nuclear factor kappa-B kinase subunit alpha (Homo sapiens). As to conditions: at 10 µM.
The target in test [8] is T4, Inhibitor of nuclear factor kappa-B kinase subunit beta (Homo sapiens) (UniProt O14920).
T4 sequence (whole entry): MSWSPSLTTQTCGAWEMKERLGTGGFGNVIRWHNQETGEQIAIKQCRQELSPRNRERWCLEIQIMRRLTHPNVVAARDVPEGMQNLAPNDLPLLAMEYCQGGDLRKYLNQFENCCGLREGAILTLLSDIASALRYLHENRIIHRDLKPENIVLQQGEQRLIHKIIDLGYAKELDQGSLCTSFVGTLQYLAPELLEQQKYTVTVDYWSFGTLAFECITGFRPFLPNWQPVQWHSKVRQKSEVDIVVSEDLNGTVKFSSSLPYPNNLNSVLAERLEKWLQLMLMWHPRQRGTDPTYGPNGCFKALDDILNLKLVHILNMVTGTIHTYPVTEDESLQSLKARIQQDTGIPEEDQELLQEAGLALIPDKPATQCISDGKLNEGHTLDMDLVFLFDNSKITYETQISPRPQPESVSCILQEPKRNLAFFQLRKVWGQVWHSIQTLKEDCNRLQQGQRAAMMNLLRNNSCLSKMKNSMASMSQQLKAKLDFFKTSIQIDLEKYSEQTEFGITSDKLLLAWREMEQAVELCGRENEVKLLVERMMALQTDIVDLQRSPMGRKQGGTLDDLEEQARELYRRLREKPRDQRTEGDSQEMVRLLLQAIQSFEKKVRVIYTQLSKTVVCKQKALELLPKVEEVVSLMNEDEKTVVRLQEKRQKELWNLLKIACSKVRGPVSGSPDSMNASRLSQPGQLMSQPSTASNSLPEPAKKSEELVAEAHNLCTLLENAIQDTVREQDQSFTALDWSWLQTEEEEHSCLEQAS
The following applies: at 1 µM.

Test [9] deals with T4, Inhibitor of nuclear factor kappa-B kinase subunit beta (Homo sapiens). As to conditions: at 10 µM.
Test [10] addresses Insulin receptor (Homo sapiens) (UniProt P06213). The following applies: at 1 µM.

This is an account of results in ChEMBL document CHEMBL2218924, “A broad activity screen in support of a chemogenomic map for kinase signalling research and drug discovery” (Biochem J, 2013).

Broadly, the residual activity is the signal under treatment as a percentage of the control signal.

Chain of Insulin-like growth factor 1 receptor (Homo sapiens) (P08069 31-736 limits assumed): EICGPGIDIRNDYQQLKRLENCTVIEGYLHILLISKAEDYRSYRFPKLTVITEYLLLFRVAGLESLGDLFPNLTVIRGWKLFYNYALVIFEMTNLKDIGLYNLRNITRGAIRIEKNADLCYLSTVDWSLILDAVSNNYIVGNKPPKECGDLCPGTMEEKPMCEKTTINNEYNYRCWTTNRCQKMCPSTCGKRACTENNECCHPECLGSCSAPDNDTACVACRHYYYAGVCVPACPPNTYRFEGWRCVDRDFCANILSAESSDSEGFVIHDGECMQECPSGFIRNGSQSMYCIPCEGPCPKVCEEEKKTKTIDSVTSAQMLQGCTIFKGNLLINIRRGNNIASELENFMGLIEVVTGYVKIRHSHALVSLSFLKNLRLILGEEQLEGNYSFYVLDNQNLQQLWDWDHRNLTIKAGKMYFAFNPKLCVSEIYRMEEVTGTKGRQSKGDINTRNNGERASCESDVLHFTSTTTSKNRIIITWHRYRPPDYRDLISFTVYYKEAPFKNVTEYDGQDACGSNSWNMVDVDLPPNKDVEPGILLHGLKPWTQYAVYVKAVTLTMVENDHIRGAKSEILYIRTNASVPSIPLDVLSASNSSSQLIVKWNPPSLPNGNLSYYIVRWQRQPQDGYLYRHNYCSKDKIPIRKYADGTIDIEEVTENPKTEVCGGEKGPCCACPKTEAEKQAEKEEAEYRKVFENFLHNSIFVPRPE
Chain of Insulin-like growth factor 1 receptor (Homo sapiens) (P08069 741-1367 limits assumed): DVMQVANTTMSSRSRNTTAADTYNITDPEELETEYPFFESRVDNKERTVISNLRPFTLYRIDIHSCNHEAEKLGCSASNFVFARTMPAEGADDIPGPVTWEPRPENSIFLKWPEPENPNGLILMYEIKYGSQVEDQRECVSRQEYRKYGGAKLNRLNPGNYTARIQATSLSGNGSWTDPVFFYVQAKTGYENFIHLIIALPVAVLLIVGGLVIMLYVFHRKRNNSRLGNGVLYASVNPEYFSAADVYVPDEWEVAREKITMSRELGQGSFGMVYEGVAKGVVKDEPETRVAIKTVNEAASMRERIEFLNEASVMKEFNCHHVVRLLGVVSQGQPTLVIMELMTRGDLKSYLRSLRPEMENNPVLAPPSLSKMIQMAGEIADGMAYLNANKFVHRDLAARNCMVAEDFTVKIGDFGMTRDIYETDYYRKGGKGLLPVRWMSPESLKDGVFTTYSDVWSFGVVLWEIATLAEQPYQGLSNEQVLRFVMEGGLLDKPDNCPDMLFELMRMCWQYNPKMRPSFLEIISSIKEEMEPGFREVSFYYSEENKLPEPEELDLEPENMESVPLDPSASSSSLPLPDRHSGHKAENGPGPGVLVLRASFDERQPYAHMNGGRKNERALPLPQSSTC
Chain of Insulin receptor (Homo sapiens) (P06213 28-758 limits assumed): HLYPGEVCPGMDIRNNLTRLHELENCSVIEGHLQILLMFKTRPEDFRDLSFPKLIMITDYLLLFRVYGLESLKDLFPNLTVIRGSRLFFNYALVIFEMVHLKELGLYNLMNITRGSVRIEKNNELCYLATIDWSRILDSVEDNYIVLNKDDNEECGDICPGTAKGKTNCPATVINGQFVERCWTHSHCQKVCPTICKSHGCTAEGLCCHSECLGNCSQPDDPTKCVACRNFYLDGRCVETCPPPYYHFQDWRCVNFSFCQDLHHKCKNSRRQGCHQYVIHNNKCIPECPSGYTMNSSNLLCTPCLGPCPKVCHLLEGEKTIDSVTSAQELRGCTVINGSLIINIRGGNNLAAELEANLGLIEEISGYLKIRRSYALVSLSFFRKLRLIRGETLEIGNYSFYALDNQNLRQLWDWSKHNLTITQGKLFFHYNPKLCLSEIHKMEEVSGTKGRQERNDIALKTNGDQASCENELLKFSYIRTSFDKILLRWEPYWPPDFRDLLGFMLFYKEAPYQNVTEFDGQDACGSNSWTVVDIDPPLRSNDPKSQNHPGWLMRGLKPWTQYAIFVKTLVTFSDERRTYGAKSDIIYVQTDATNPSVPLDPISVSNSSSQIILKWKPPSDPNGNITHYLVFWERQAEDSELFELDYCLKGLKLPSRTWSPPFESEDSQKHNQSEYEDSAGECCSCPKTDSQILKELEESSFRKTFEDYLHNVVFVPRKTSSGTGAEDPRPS
Chain of Insulin receptor (Homo sapiens) (P06213 763-1382 limits assumed): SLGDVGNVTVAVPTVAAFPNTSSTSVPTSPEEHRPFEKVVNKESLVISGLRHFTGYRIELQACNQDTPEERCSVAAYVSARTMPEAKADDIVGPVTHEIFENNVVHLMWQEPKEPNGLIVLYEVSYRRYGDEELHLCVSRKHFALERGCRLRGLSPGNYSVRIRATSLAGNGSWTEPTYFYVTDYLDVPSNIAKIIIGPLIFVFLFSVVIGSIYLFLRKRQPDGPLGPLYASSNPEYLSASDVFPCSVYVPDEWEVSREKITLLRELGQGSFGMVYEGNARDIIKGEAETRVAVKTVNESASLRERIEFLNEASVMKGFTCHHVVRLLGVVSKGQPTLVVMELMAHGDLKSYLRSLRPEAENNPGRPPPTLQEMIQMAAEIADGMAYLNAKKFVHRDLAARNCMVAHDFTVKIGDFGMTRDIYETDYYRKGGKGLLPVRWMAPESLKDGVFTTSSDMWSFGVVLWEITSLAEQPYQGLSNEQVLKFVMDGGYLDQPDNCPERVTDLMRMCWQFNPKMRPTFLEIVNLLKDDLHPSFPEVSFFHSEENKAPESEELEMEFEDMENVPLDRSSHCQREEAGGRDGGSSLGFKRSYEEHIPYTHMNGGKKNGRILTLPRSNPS

In the case of `N#C/C(=C(\N)Sc1ccc(N)cc1)c1ccccc1C(F)(F)F`, the residual activity turned out to be 16% in test [1]; 101% in test [2]; 95% in test [3]; 103% in test [4]; 102% in test [5]; 101% in test [6]. The residual activity was 121% in test [7], 106% in test [8], 109% in test [9] and 113% in test [10].
